# Screens: PubChem BioAssay, National Center for Advancing Translational Sciences (NCATS)
# In the library only some 3.6% were active in any assay of this set; here they are far more common.
# A549 tox: Nrf2 qHTS screen for inhibitors: counterscreen for cytotoxicity | A549 ARE-Fluc cells, CellTiter-Fluor viability, 18-24 h | Potency, µM (highest dose often 46 µM), hits mostly inhibitors | 390,000 compounds, 0.16% hits | AID 504648, 2011
#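 A549 ARE-Fluc cells in 5% FBS OPTI-MEM, 5000 cells/well, rested 2 h then exposed to compounds in concentration-response for 18-24 h at 37 °C. Viability by CellTiter-Fluor fluorescence (Ex 405/Em 525) after 30 min; luciferase luminescence (BugLite, 15 min, RT) read afterwards.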
# HepG2 viability: qHTS for Inhibitors of TGF-b: Cytotox Counterscreen; 410,000 compounds, 0.76% hits; Potency, µM (doses to about 46.1 µM), most hits filed as cytotoxic; HepG2 CAGA-GFP viability, ATP luminescence, 18 h
#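 HepG2 CAGA-GFP cells (1000/well, DMEM with 1% FBS) received compound, then TGF-beta at 500 pg/mL final, and were incubated 18 hours at 37 degrees C. Viability was read by CellTiter-Glo luminescence. Media-only wells were set as complete cell-killing and DMSO as no toxicity.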
# Nrf2 inh: Nrf2 qHTS screen for inhibitors. Potency, µM (top dose mostly 46 µM), most hits filed as inhibitors. 360,000 compounds, 2.1% hits. A549 ARE-Fluc reporter, luciferase luminescence, 18-24 h; further: nearly all actives have a fitted effect of over 60% in size
#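 In this cell-based qHTS, ARE-driven firefly luciferase in A549 cells reports Nrf2 activity; the luminescent signal after BugLite lysis is the measured value, with a prior CellTiter-Fluor read for cell health.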
# TGFb SMAD3 inh: qHTS for Inhibitors of TGF-b; 410,000 compounds, 1.2% hits; HepG2 CAGA-GFP TGF-b/SMAD3 reporter, GFP fluorescence, 18 h; TGF-beta stimulated, 500 pg/mL final; AID 588855, 2011; Potency, µM (doses to about 46.1 µM), usual class: inhibitors; further: nearly all actives have a fitted effect of over 65% in size
#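 First, reporter cells (HEPG2 CAGA-GFP) rested 2 h at 37 degrees C. Next, compounds were pinned in and TGF-beta added to 500 pg/mL final. After 18 h, GFP was imaged per cell and summed per well.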
# Nrf2 activator: qHTS of Nrf2 Activators; AREc32 ARE-luciferase reporter (MCF7-derived line), luminescence, 24 h; Potency, µM (series often up to 46.1 µM), most hits filed as activators; 410,000 compounds, 0.31% hits; AID 624171, 2012; further: nearly all actives have a fitted effect of over 65% in size
#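 ARE-driven firefly luciferase activity in AREc32 cells measured after a 24 hr compound exposure at 37 deg C, using Steady-Glo reagent and a 30 min room-temperature hold.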
# Hits are given with their value; - = inactive; ? = inconclusive; . = not tested or not shown; [ ] = another dose, or the depositor's remark. The call rests on the fitted dose curve; in most records, active means well fitted curve in the direction sought with a large enough effect; inconclusive means small, poorly fitted or top-dose-only effect, or another doubt; inactive means no such curve, though single readings can be large; an effect the other way counts as inactive or inconclusive.
SMILES,A549 tox,HepG2 viability,Nrf2 inh,TGFb SMAD3 inh,Nrf2 activator
C=CCn1c(C)cc(C(=O)COC(=O)c2ccc(N)c([N+](=O)[O-])c2)c1C,-,-,?,-,-
Cc1c(C(=O)c2no[n+]([O-])c2C(=O)c2cnn(C)c2C)cnn1C,-,11.2µM,-,7.94µM,-
Cc1ccc2c(c1)Oc1ccc([N+](=O)[O-])cc1C(=O)N2,-,-,-,-,-
CCOc1ccccc1NC(=O)c1cc(S(=O)(=O)N2CCN(CC)CC2)ccc1Cl,-,-,-,-,-
C/C(=N\Nc1ccc2nncn2n1)c1ccc(Cl)s1,-,-,-,-,7.94µM
Cc1ccc(C)c(OCC(=O)Nc2ccncc2)c1,-,-,5.2µM,-,-
O=C(NCCN1CCN(C(=O)NC2CCCCC2)CC1)NC1CCCCC1,-,-,-,-,-
Cc1c(C(=O)N2CCN(c3ccccn3)CC2)sc2ncnc(N3CCOCC3)c12,-,-,-,-,-
Cc1cc(Br)c(S(=O)(=O)NCc2ccncc2)cc1C,-,-,3.7µM,?,-
CCC(=O)N1c2ccccc2NC2=C(C(=O)CCC2)C1c1ccc(N(C)C)cc1 (stereo unspecified),-,-,-,-,-
COc1cc(C(=O)OCC(=O)Nc2cc(C)on2)ccc1OCc1ccccc1Cl,-,-,?,-,-
O=C(/C=C/c1cccc(F)c1)c1ccc(N2CCOCC2)cc1,-,-,-,13µM,?
CC(C)CCN(C(=O)c1csnn1)C(C(=O)NC1CCCC1)c1ccc(F)cc1 (stereo unspecified),18.4µM,-,23.1µM,-,-
COc1ccc(C)cc1NC(=O)NCc1cccn1Cc1ccccc1,-,-,-,-,-
COc1ccccc1N1CCN(S(=O)(=O)c2ccc3nc(-c4ccccc4)[nH]c3c2)CC1,-,-,23.1µM,-,-
CN(C)CCCN(C(=O)/C=C/c1cccs1)c1nc2c(F)cccc2s1,-,13µM,-,18µM,?
Cc1cc(C)n(-c2nc(Nc3ccccc3C(F)(F)F)nc(-n3nc(C)cc3C)n2)n1,?,-,.,?,-
O=C(Nc1ccccc1)c1ccccc1NS(=O)(=O)c1ccc(Cl)s1,?,-,18µM,13µM,-
CC(C)C(=O)Nc1cccc(C(=O)OCC(=O)c2ccc(Cl)cc2Cl)c1,?,-,20.6µM,-,-
COc1ccc(-c2noc(CSc3nc4ccccc4[nH]3)n2)cc1OC,-,-,20.6µM,?,-
CCOc1nc(C#N)nc(N2CCCCC2)n1,-,-,16µM,-,-
CCOc1ccc2c(ccc(/C=C/c3cc(C)c4cccnc4c3O)[n+]2C)c1,?,-,?,7.08µM,-
CCc1cccc(NC(=O)Cn2c(=O)c(C(F)(F)F)nc3ccccc32)c1,-,-,?,-,-
CC1CCN(C(=S)NC(=O)c2cccs2)CC1,-,-,-,-,-[9.22 µM]
CCCCS(=O)(=O)c1oc(-c2cccs2)nc1S(=O)(=O)c1ccc(F)cc1,?,5.6µM,?,5µM,?
SMILES,A549 tox,HepG2 viability,Nrf2 inh,TGFb SMAD3 inh,Nrf2 activator
CCOC(=O)c1c(C)n(CCNC(C)=O)c2ccc(OC)cc12,-,-,-,-,-
CC(C)C[C@H](NC(=O)c1nc[nH]c1C(=O)NCC(=O)OC(C)(C)C)C(=O)OCc1ccccc1,-,-,-,11µM,-
Cc1cc(C)c2c(-n3cccc3)c(C(=O)NCCCN3CCCCC3)sc2n1,-,-,-,-,-
C[C@@H]1[C@H]2CCCC[C@H]2CN(C(=O)OC(C)(C)C)[C@@H]1c1cn(Cc2ccccc2)c2ccc(F)cc12,-,-,-,-,-
COc1cc(C(CCN2CCCC2)c2c(OC)cc(OC)c3c(-c4ccccc4)cc(=O)oc23)cc(OC)c1OC (stereo unspecified),-,-,-,?,-
CCOC(=O)c1c(-c2ccc(C)cc2)csc1NC(=O)c1cccc(N2C(=O)CCC2=O)c1,-,-,-,-,-
